# Results filed as inconclusive are left out. A call without a number means that no potency is given here. Unmarked numbers belong to inactive results. The source made the active and inactive calls. Unless noted, calls follow the shape of the dose curve; as a rule, active = well fitted curve in the direction sought with a large enough effect in the repeat runs; inconclusive = weak or mixed curves; inactive = no such curve, though single readings can be large; an effect the other way counts as inactive or inconclusive.
# Key:
# [1] = qHTS assay to identify small molecule antagonists of the estrogen related receptor (ERR) signaling pathway from Tox21 library - cell viability counter screen (AID 1224834); also: nearly all actives have a fitted effect of over 30% in size; also: potency is read from the fitted curve at half-maximal effect
# Outline: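 Viability readout (CellTiter-Fluor fluorescence, 30 min at 37 C) multiplexed with the ERR assay; cells treated 17.5 h at 37 C with compounds delivered in DMSO.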
# [2] = target: Luciferin 4-monooxygenase (Photinus pyralis) (UniProt P08659); test: qHTS assay to identify small molecule inhibitors of firefly luciferase (AID 1224835); also: series mostly up to about 120 µM; nearly all actives have a fitted effect of over 25% in size
# Outline: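 Biochemical qHTS: compounds run as interplate titrations against purified firefly enzyme, with D-luciferin and ATP each at its KM concentration. Light output recorded by CCD imaging.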
# [3] = qHTS assay to identify small molecule agonists of the constitutive androstane receptor (CAR) signaling pathway - cell viability counter screen (AID 1224836); also: series mostly up to about 92 µM; nearly all actives have a fitted effect of over 45% in size
# Outline: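 Counter screen multiplexed with the CAR reporter readout: HepG2 cells co-transfected with hCAR and the CYP2B6-2.2kb construct receive a 15-concentration compound series and 0.75 uM PK11195 (final), then CellTiter-Fluor fluorescence is read after 23 h.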
# [4] = qHTS assay to identify small molecule antagonists of the constitutive androstane receptor (CAR) signaling pathway - cell viability counter screen (AID 1224837); also: series mostly up to about 92 µM; nearly all actives have a fitted effect of over 45% in size
# Outline: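 Fluorescence from CellTiter-Fluor served as the viability signal. Human hepatoma HepG2 cells stably bearing hCAR and CYP2B6-2.2kb received compound plus CITCO (50 nM final) for 23 hr.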
# [5] = target: Nuclear receptor subfamily 1 group I member 3 (Homo sapiens) (UniProt Q14994); test: qHTS assay to identify small molecule antagonists of the constitutive androstane receptor (CAR) signaling pathway (AID 1224838);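 also: HepG2 cells stably expressing hCAR with CYP2B6 luciferase reporter stimulated by CITCO; nearly all actives have a fitted effect of over 40% in size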
# Outline: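 Quantitative HTS in double-stable HepG2-CYP2B6-hCAR cells. After 4 h plating, cells get compound (15 concentrations) and CITCO at 50 nM final, incubate 24 h at 37 C, then ONE-Glo luminescence is read.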
# [6] = target: Nuclear receptor subfamily 1 group I member 3 (Homo sapiens) (UniProt Q14994); test: qHTS assay to identify small molecule agonists of the constitutive androstane receptor (CAR) signaling pathway (AID 1224839); also: nearly all actives have a fitted effect of over 15% in size; also: potency is read from the fitted curve at half-maximal effect; as to activation: series mostly up to about 92 µM
# Outline: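 A 15-concentration quantitative screen uses HepG2 cells co-transfected stably with human CAR and CYP2B6-2.2kb reporter. Treatment lasts 24 h with 0.75 uM PK11195 final present; ONE-Glo luminescence is the signal.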
# [7] = qHTS assay to identify small molecule antagonists of the estrogen related receptor signaling pathway with the pleiotropic PPARgamma coactivator (PGC) from Tox21 10K library - cell viability counter screen (AID 1224840; active = well fitted cell-killing curve with a large enough effect in the repeat runs, not every such curve was filed as active; also: nearly all actives have a fitted effect of over 40% in size)
# Outline: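 Compounds in DMSO, alongside positive and negative controls, were pinned onto PGC/ERR cells (2,000 per well). Exposure lasted 17.5 hours at 37 C, followed by a 30-minute CellTiter-Fluor incubation and fluorescence reading.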
# [8] = target: Thyrotropin receptor (Homo sapiens) (UniProt P16473); test: qHTS assay to identify small molecule agonists of the thyroid stimulating hormone receptor (TSHR) signaling pathway (AID 1224843; calls by dose curve; also: nearly all actives have a fitted effect of over 45% in size; also: potency is read from the fitted curve at half-maximal effect)
# Outline: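 Steps: seed 800 TSHR-HEK293 cells per well; add test compound and hold 30 min at ambient temperature; dispense cAMP-d2 then anti-cAMP cryptate; incubate 1 h at ambient; measure fluorescence intensity.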
# [9] = qHTS assay to identify small molecule agonists of the estrogen related receptor signaling pathway with the pleiotropic PPARgamma coactivator (PGC) from Tox21 10K library (AID 1224842); also: nearly all actives have a fitted effect of over 15% in size; also: potency is read from the fitted curve at half-maximal effect
# Outline: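 PGC/ERR reporter cell line, 2,000 cells per well, incubated 6 h at 37 C before 23 nL compound in DMSO was added. After 18 h at 37 C, One-Glo luminescence read following 30 min at room temperature.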
# [10] = qHTS assay to identify small molecule antagonists of the estrogen related receptor signaling pathway with the pleiotropic PPARgamma coactivator (PGC) from Tox21 10K library (AID 1224841; call rule not given here; also: series mostly up to about 92 µM; actives are mostly falling curves and most rising ones were filed inactive; nearly all actives have a fitted effect of over 50% in size)
# Outline: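 Compound exposure ran 18 hours at 37 C in PGC/ERR cells (2,000/well) that had first rested 6 hours in a 37 C/5% CO2 incubator. Luciferase activity was then detected with One-Glo after a 30-minute room-temperature step.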
# Sequence of Luciferin 4-monooxygenase (Photinus pyralis) (P08659 whole entry, looked up): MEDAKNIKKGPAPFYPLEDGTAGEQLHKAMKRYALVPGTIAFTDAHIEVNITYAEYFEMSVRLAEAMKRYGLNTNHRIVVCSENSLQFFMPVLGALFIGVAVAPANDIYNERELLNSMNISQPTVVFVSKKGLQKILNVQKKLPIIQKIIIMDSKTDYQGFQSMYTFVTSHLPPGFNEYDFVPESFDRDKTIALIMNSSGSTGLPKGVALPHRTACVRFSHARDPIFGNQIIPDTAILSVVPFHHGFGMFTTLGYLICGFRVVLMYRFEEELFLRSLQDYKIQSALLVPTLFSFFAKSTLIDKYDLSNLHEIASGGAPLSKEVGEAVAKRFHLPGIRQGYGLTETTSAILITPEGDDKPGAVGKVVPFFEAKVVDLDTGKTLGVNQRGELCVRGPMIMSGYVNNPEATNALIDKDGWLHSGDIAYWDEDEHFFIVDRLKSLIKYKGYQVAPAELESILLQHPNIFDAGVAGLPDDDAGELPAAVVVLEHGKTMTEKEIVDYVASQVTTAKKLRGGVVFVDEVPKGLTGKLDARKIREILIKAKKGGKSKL
# Sequence of Thyrotropin receptor (Homo sapiens) (P16473 whole entry, looked up): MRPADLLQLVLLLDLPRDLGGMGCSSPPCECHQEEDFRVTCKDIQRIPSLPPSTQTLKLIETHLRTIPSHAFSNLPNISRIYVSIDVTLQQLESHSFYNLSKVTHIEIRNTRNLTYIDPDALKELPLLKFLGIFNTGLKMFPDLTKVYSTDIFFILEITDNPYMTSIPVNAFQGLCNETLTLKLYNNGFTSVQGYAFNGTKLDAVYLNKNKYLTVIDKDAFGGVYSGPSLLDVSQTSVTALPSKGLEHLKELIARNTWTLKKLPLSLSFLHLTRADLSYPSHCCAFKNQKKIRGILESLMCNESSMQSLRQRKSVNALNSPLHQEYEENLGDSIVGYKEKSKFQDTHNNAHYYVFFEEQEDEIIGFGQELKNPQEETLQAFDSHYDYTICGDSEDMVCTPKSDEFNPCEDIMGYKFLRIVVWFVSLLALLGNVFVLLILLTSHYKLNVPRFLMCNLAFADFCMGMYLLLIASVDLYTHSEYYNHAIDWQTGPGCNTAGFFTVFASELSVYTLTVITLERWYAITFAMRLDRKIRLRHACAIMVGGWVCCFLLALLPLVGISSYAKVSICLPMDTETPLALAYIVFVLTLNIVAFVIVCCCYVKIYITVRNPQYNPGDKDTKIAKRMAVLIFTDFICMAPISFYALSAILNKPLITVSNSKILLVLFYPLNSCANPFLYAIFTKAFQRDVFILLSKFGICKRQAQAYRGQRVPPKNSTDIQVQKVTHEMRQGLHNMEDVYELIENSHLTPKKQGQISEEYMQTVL
# Sequence of Nuclear receptor subfamily 1 group I member 3 (Homo sapiens) (Q14994 whole entry, looked up): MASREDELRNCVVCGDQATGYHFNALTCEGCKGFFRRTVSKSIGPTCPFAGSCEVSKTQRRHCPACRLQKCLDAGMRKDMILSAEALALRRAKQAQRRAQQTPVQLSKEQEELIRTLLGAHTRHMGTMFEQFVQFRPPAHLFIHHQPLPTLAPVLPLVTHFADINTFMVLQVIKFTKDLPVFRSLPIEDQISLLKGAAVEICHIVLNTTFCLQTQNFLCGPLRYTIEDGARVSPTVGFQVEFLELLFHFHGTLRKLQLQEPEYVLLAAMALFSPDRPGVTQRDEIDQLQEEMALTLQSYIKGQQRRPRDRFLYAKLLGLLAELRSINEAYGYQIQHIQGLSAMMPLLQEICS
structure (smiles),measurement,setting,value
Brc1ccccc1,Potency,[1],inactive
same,Potency,[2],inactive
same,Potency,[3],inactive
same,Potency,[4],inactive
same,Potency,[5],inactive
same,Potency,[6],inactive
same,Potency,[7],inactive
same,Potency,[8],inactive
O=[N+]([O-])c1ccccc1CCl,Potency,[1],inactive
same,Potency,[2],inactive
same,Potency,[3],inactive
same,Potency,[4],inactive
same,Potency,[5],inactive
same,Potency,[6],inactive
same,Potency,[7],inactive
same,Potency,[8],inactive
CCCCCCCCOC(=O)c1ccc(C(=O)OCCCCCCCC)c(C(=O)OCCCCCCCC)c1,Potency,[1],inactive
same,Potency,[2],inactive
same,Potency,[3],inactive
same,Potency,[4],inactive
same,Potency,[5],inactive
same,Potency,[6],inactive
same,Potency,[8],inactive
COC(=O)C(Cl)C(=O)OC,Potency,[1],inactive
same,Potency,[2],inactive
same,Potency,[3],inactive
same,Potency,[4],inactive
same,Potency,[5],inactive
same,Potency,[6],inactive
same,Potency,[7],inactive
same,Potency,[8],inactive
CCOP(=S)(OCC)SCn1nnc2ccccc2c1=O,Potency,[1],43.3 µM (active)
same,Potency,[2],inactive
same,Potency,[3],inactive
same,Potency,[4],inactive
same,Potency,[5],inactive
same,Potency,[6],24.3 µM (active)
same,Potency,[9],inactive
same,Potency,[8],inactive
O=C(O)CC(Cl)C(=O)O (configuration not stated),Potency,[1],inactive
same,Potency,[2],inactive
same,Potency,[3],inactive
same,Potency,[4],inactive
same,Potency,[5],inactive
same,Potency,[6],inactive
same,Potency,[10],inactive
same,Potency,[9],inactive
same,Potency,[8],inactive
C=CCCl,Potency,[1],inactive
same,Potency,[2],inactive
same,Potency,[3],inactive
same,Potency,[4],inactive
same,Potency,[5],inactive
same,Potency,[6],inactive
same,Potency,[7],inactive
same,Potency,[8],inactive
CN(N=O)c1ccc([N+](=O)[O-])cc1,Potency,[1],inactive
same,Potency,[2],inactive
same,Potency,[3],inactive
same,Potency,[4],inactive
same,Potency,[5],inactive
same,Potency,[7],inactive
O=C1c2ccccc2C(=O)C1C(=O)C(c1ccccc1)c1ccccc1,Potency,[1],inactive
same,Potency,[2],inactive
same,Potency,[3],inactive
same,Potency,[4],inactive
same,Potency,[5],inactive
same,Potency,[6],inactive
same,Potency,[9],inactive
same,Potency,[8],inactive
C=CCC1([C@H](C)CCC)C(=O)NC(=O)NC1=O,Potency,[1],inactive
same,Potency,[2],inactive
same,Potency,[3],inactive
same,Potency,[4],inactive
same,Potency,[5],inactive
same,Potency,[6],inactive
same,Potency,[8],inactive
CCOc1nc(F)cc2nc(S(=O)(=O)Nc3c(Cl)cccc3Cl)nn12,Potency,[1],inactive
same,Potency,[2],inactive
same,Potency,[3],inactive
same,Potency,[4],inactive
same,Potency,[5],inactive
same,Potency,[6],inactive
same,Potency,[7],inactive
same,Potency,[8],inactive
CCC(Cl)CCl (configuration not stated),Potency,[1],inactive
same,Potency,[2],inactive
same,Potency,[3],inactive
same,Potency,[4],inactive
same,Potency,[5],inactive
same,Potency,[6],inactive
same,Potency,[10],inactive
same,Potency,[9],inactive
same,Potency,[8],inactive
NNC(=O)c1cccnc1,Potency,[1],inactive
same,Potency,[2],inactive
same,Potency,[3],inactive
same,Potency,[4],inactive
same,Potency,[5],inactive
same,Potency,[7],inactive
O=C(O)c1ccccc1C(=O)Nc1cccc2ccccc12,Potency,[1],inactive
same,Potency,[2],inactive
same,Potency,[3],inactive
same,Potency,[4],inactive
same,Potency,[5],inactive
same,Potency,[6],30.6 µM (active)
same,Potency,[7],inactive
same,Potency,[8],inactive
CCCN(CCCl)c1c([N+](=O)[O-])cc(C(F)(F)F)cc1[N+](=O)[O-],Potency,[1],inactive
same,Potency,[2],inactive
same,Potency,[3],inactive
same,Potency,[4],inactive
same,Potency,[5],inactive
same,Potency,[7],inactive
same,Potency,[10],inactive
same,Potency,[9],inactive
same,Potency,[8],1.93 µM (active)
CC(C)(CCl)C(=O)Cl,Potency,[1],inactive
same,Potency,[2],inactive
same,Potency,[3],inactive
same,Potency,[4],inactive
same,Potency,[5],inactive
same,Potency,[6],inactive
same,Potency,[7],inactive
same,Potency,[8],inactive
O=C(O)C(F)(F)C(F)(F)C(F)(F)C(F)(F)C(F)(F)C(F)(F)C(F)(F)C(F)(F)C(F)(F)F,Potency,[1],inactive
same,Potency,[2],inactive
same,Potency,[3],inactive
same,Potency,[4],inactive
same,Potency,[5],inactive
same,Potency,[6],inactive
same,Potency,[9],inactive
same,Potency,[8],inactive
C=COC(C)=O,Potency,[1],inactive
same,Potency,[2],inactive
same,Potency,[3],inactive
same,Potency,[4],inactive
same,Potency,[5],inactive
same,Potency,[6],inactive
same,Potency,[7],inactive
same,Potency,[8],inactive
COCCOCCO,Potency,[1],inactive
same,Potency,[2],inactive
same,Potency,[3],inactive
same,Potency,[4],inactive
same,Potency,[5],inactive
same,Potency,[6],inactive
same,Potency,[9],inactive
O=C(O)C(F)(F)C(F)(F)C(F)(F)C(F)(F)C(F)(F)C(F)(F)C(F)(F)C(F)(F)C(F)(F)C(F)(F)F,Potency,[1],inactive
same,Potency,[2],inactive
same,Potency,[3],inactive
same,Potency,[4],inactive
same,Potency,[5],inactive
same,Potency,[7],inactive
same,Potency,[10],inactive
same,Potency,[9],57.9 µM (active)
N#CCc1ccccc1,Potency,[1],inactive
same,Potency,[2],inactive
same,Potency,[3],inactive
same,Potency,[4],inactive
same,Potency,[5],inactive
same,Potency,[6],inactive
same,Potency,[7],inactive
same,Potency,[8],inactive
Cl/C=C\Cl,Potency,[1],inactive
same,Potency,[2],inactive
same,Potency,[3],inactive
same,Potency,[4],inactive
same,Potency,[7],inactive
same,Potency,[8],inactive
CN1C(=O)NC(=O)C(C)(C2=CCCCC2)C1=O (configuration not stated),Potency,[1],inactive
same,Potency,[2],inactive
same,Potency,[3],inactive
same,Potency,[4],inactive
same,Potency,[6],inactive
same,Potency,[7],inactive
same,Potency,[8],inactive
CC(C)(OO)c1ccccc1,Potency,[1],inactive
same,Potency,[2],inactive
same,Potency,[3],inactive
same,Potency,[4],inactive
same,Potency,[6],inactive
same,Potency,[7],inactive
same,Potency,[10],inactive
same,Potency,[9],inactive
same,Potency,[8],34.4 µM (active)
CO[C@@H]1[C@H](OC(=O)NC(=O)CCl)CC[C@]2(CO2)[C@H]1[C@@]1(C)O[C@@H]1CC=C(C)C,"viability change, negative = cytotoxic",[1],-3.88% [at 19 µM]
same,"activity change, negative = inhibition",[2],2.04% [at 23.6 µM]
same,"viability change, negative = cytotoxic",[3],-5.35% [at 19 µM]
same,"activity change, negative = cytotoxicity",[4],-18.3% [at 19 µM]
same,activation,[6],-1.38% [at 19 µM]
same,activation,[9],-7.49% [at 19 µM]
same,activation,[8],-6.28% [at 19 µM]
CN1C(=O)C(O)N=C(c2ccccc2)c2cc(Cl)ccc21 (configuration not stated),Potency,[1],inactive
same,Potency,[2],inactive
same,Potency,[3],inactive
same,Potency,[4],inactive
same,Potency,[7],inactive
same,Potency,[10],inactive
same,Potency,[9],inactive
C[N+](C)(C)CCCl,Potency,[1],inactive
same,Potency,[2],inactive
same,Potency,[3],inactive
same,Potency,[4],inactive
same,Potency,[7],inactive
same,Potency,[10],inactive
same,Potency,[9],inactive
same,Potency,[8],inactive
CC1C(=O)C[C@]2(C(C)C)C[C@H]12 (some centres not stated),Potency,[1],inactive
same,Potency,[2],inactive
same,Potency,[3],inactive
same,Potency,[4],inactive
same,Potency,[7],inactive
same,Potency,[8],inactive
Cc1ccc2ccccc2c1,Potency,[1],inactive
same,Potency,[2],inactive
same,Potency,[3],inactive
same,Potency,[4],inactive
same,Potency,[7],inactive
same,Potency,[10],inactive
same,Potency,[9],inactive
ClCC(Br)CBr (configuration not stated),Potency,[1],inactive
same,Potency,[2],inactive
same,Potency,[3],inactive
same,Potency,[4],inactive
same,Potency,[7],inactive
same,Potency,[8],inactive

# Source: PubChem BioAssay (Tox21)
